Test results published in ChEMBL document CHEMBL4513146, “CO-ADD screening of Karazin Kharkiv National University (Ukraine) compounds”.
Results with a measured potency or affinity are listed apart.

Columns and labels:
Klebsiella pneumoniae = conditions: Concentration 32 ug.mL-1;; ASSAY_TEST Inhibition of Bacterial Growth; detection method Absorption (OD600); MEDIA CAMHB; plate type 384well; NBS; CORNING #3640; time 18 hr
Candida albicans = conditions: Concentration 32 ug.mL-1; ASSAY_TEST Inhibition of Fungal Growth; detection method Absorption (OD530)
Cryptococcus neoformans = conditions: Concentration 32 ug.mL-1; ASSAY_TEST Inhibition of Fungal Growth; detection method Resazurin; Absorption (OD600-OD570); plate type 384well; NBS; CORNING #3640

SMILES	Inhibition (Klebsiella pneumoniae) [%]	Inhibition (Candida albicans) [%]	Inhibition (Cryptococcus neoformans) [%]
Cc1cccc(NC(=O)CSc2nnc3ccc(C(=O)Nc4cccc(F)c4)cn23)c1C	-0.74	4.11	-4.88
Cc1nnc2ccc(S(=O)(=O)N(Cc3cccc(F)c3)c3ccc(F)cc3)cn12	4.75	1.87	-9.68
CC(C)Cn1c(=O)c2sccc2n2c(=O)n(CC(=O)N(C)c3ccccc3)nc12	9.42	-0.55	-10.06
CCOc1ccc(-n2ccn3c(SC(C)C(=O)Nc4ccc5c(c4)OCCO5)nnc3c2=O)cc1 (stereo not given)	14.39	0.98	-16.53
COc1ccc(NC(=O)CSc2nc3ccccc3n3cnnc23)cc1OC	13.64	4.39	-35.7
O=S(=O)(c1cccn2cnnc12)N(Cc1ccccc1F)c1ccc(F)c(F)c1	13.33	5.39	-3.16
Cc1ccc(-c2nnc3c(=O)n(CC(=O)Nc4cc(C)cc(C)c4)c4ccccc4n23)cc1	11.28	-1.05	-21.63
CCc1ccccc1NC(=O)Cn1nc2c(SC3CCCCC3)nccn2c1=O	9.89	-0.63	-27.01
COc1ccc(-n2ccn3c(=O)n(Cc4cc(C)ccc4C)nc3c2=O)cc1Cl	9.01	1.96	-5.13
Cc1cc(C)c(NC(=O)Cn2c(=O)c3nnc(C(C)C)n3c3ccccc32)c(C)c1	11.01	4.09	-5.77
COc1ccc(OC)c(NC(=O)Cn2nc3c4cc(-c5ccc(C)c(C)c5)nn4ccn3c2=O)c1	5.66	5.32	-22.06
COc1cccc(-n2ccn3c(SCc4cc(C)ccc4C)nnc3c2=O)c1	8.78	2.61	-5.92
COc1cccc(CNC(=O)CSc2nnc3c(=O)n(-c4ccc(C)c(C)c4)ccn23)c1OC	8.73	0.37	-5.22
Cc1cc(C)cc(NC(=O)Cn2nc3c(N4CCCC4)nccn3c2=O)c1	18.22	0.29	-23.65
COc1cccc(-n2ccn3c(SCC(=O)c4c[nH]c5ccccc45)nnc3c2=O)c1	10.78	4.57	-9.55
CC(C)c1ccc(NC(=O)CSc2nc3ccccc3n3cnnc23)cc1	3.82	7.46	-15.4
CCc1ccc(NC(=O)Cn2nc3c(Oc4cccc(OC)c4)nccn3c2=O)cc1	-4.18	2.5	-4.27
CCCCn1c(=O)c2sccc2n2c(=O)n(CC(=O)N3CCC(Cc4ccccc4)CC3)nc12	0.07	-1.21	-0.28
Cc1ccc(-c2cc3c4nnc(SCC(=O)Nc5ccc(C#N)cc5)n4ccn3n2)cc1	4.89	0.36	-27.44
O=C(CSc1nnc2c(=O)n(-c3ccccc3)ccn12)Nc1ccc(Br)cc1F	1.03	2.95	-12.46
CCc1nnc2c(S(=O)(=O)N(Cc3ccccc3Cl)c3ccccc3)cccn12	6.34	3.28	-4.36
Cc1ccc(NC(=O)Cn2nc3c(SCc4ccc(Cl)cc4)nccn3c2=O)cc1F	7.4	3.39	-12.99
CC(C)c1ccc(CNC(=O)CCc2nnc3c(N4CCCCC4)nc4ccccc4n23)cc1	8.5	0.52	-24.76
Cc1ccc(-c2cc3c4nnc(CCC(=O)N5CCC(Cc6ccccc6)CC5)n4ccn3n2)cc1C	14.91	0.82	-35.19
CCc1nnc2c(S(=O)(=O)N(Cc3cccc(C)c3)c3ccc(Cl)cc3)cccn12	3.49	0.59	-3.81
O=c1n(Cc2cccc(C(F)(F)F)c2)nc2ccc(S(=O)(=O)N3CCCCC3)cn12	10.15	0.06	-10.55
COc1ccc(OC)c(NC(=O)Cn2nc3ccc(-c4ccc(Cl)cc4)nn3c2=O)c1	15.39	0.24	-17.15
Cc1nnc2ccc(S(=O)(=O)N(Cc3ccccc3Cl)c3ccc(F)cc3)cn12	0.63	5.22	-2.96
O=C(Cn1nc2c(N3CCOCC3)nccn2c1=O)NCc1ccc(C(F)(F)F)cc1	3.05	1.76	-5.37
CCc1ccc(NC(=O)CSc2nnc3ccc(C(=O)Nc4cccc(F)c4)cn23)cc1	0.94	1.65	-4.96
